Here are results for 19 compounds from PubChem BioAssay (Tox21).

Assay [1] in a line: qHTS assay to identify small molecule agonists of the vitamin D receptor (VDR) signaling pathway - cell viability counter screen (AID 743224). Further: nearly all actives have a fitted effect of over 50% in size. Further: potency means the concentration at half of the fitted maximal effect. In short, it runs like this: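 VDR-bla cells, 4 h after plating, exposed to compounds for 16 h at 37C; viability then read in the same wells as CellTiter-Glo luminescence after 30 min at room temperature, following the bla FRET read.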

Assay [2] can be described thus: qHTS assay to identify small molecule agonists of the NFkB signaling pathway (AID 1159509; active means well fitted curve in the direction sought with a large enough effect in the signal ratio in the repeat runs, not every such curve was filed as active; the % refers to the signal ratio). In short, it runs like this: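 NFkB-bla ME-180 cells with a beta-lactamase reporter under an NF-kB response element were plated overnight, treated with compounds in DMSO for 5 hr at 37 C, then loaded with FRET substrate for 1.5 hr at room temperature.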
Assay [3] in a line: qHTS assay to identify small molecule agonists of the endoplasmic reticulum stress response signaling pathway - cell viability counter screen (AID 1159517; calls by dose curve; further: nearly all actives have a fitted effect of over 50% in size; further: potency means the concentration at half of the fitted maximal effect). In outline: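 Cells, HeLa ESRE-bla; density, 1,500/well; dosing, 5 hr at 37 C, 5% CO2; readout, CellTiter-Glo luminescence after 30 min RT.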
Assay [4] is described as follows: qHTS assay to identify small molecule antagonists of the retinoid-related orphan receptor gamma (ROR-gamma) signaling pathway - cell viability counter screen (AID 1159520). Further: nearly all actives have a fitted effect of over 50% in size. Further: potency means the concentration at half of the fitted maximal effect. In short, it runs like this:
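Cytotoxicity was read from cellular ATP (CellTiter-Glo luminescence) after 16 hr at 37 C with 1 uM doxycycline induction. The inducer was added 2 hr after compound transfer to Tet-on ROR gamma CHO cells.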

The target in assay [5] is Nuclear receptor ROR-gamma (Homo sapiens) (UniProt P51449). The experiment in a line: qHTS assay to identify small molecule antagonists of the retinoid-related orphan receptor gamma (ROR-gamma) signaling pathway (AID 1159521; further: nearly all actives have a fitted effect of over 50% in size; further: potency means the concentration at half of the fitted maximal effect). In short, it runs like this:
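Luminescence readout (ONE-Glo, 30 min RT) after 16 h doxycycline induction; loss of signal scored as antagonism. CHO cells with TET-inducible RORγ and RORE-LUC reporter; compounds added 2 h before 1 uM final doxycycline.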

The nature of assay [6]: qHTS assay to identify small molecule agonists of the AP-1 signaling pathway - cell viability counter screen (AID 1159525; calls by dose curve; further: nearly all actives have a fitted effect of over 55% in size; further: potency means the concentration at half of the fitted maximal effect). In outline:
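Luminescent ATP readout (Cell Titer Glo, 30 min RT), normalised to DMSO and tetra n-octyl ammonium bromide controls. Cells were ME-180 AP-1-bla in 0.5% dialyzed FBS Opti-MEM, with a 5 h, 37 °C compound exposure.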

Assay [7] is described as follows: qHTS assay to identify small molecule agonists of the AP-1 signaling pathway (AID 1159526; calls by dose curve; further: potency means the concentration at half of the fitted maximal effect).
Assay [8] in a line: qHTS assay to identify small molecule agonists of the RXR signaling pathway - cell viability counter screen (AID 1159529). Further: nearly all actives have a fitted effect of over 50% in size. Further: potency means the concentration at half of the fitted maximal effect. In short, it runs like this: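 Luminescence from CellTiter-Glo (30 min, RT) measured viability in the same wells as the beta-lactamase reporter readout. Cells: GeneBLAzer RXR-alpha HEK 293T, 2% charcoal-stripped FBS. Compound exposure 16 hr, 37 C.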
The nature of assay [9]: qHTS assay to identify small molecule antagonists of the retinoid acid receptor (RAR) signaling pathway - cell viability counter screen (AID 1159551). Further: nearly all actives have a fitted effect of over 35% in size. Further: potency means the concentration at half of the fitted maximal effect. In outline:
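C3RL4 RARE-luciferase cells, 1,000/well, incubated overnight, then dosed with compound plus 1 uM retinol (final). After 6 hr at 37 C, viability read by CellTiter-Glo ATP luminescence following 30 min at room temperature.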

Assay [10] is described as follows: qHTS assay to identify small molecule antagonists of the retinoic acid receptor (RAR) signaling pathway (AID 1159552; further: nearly all actives have a fitted effect of over 50% in size; further: potency means the concentration at half of the fitted maximal effect). In short, it runs like this: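 Luminescence from a RARE luciferase reporter in C3RL4 cells served as read-out. Cells received compounds together with 1 uM final retinol and incubated 6 hr at 37 C before detection reagent was added for 30 min at room temperature.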

The nature of assay [11]: qHTS assay to identify small molecule agonists of the retinoic acid receptor (RAR) signaling pathway (AID 1159553). Further: potency means the concentration at half of the fitted maximal effect. The note with it: C3RL4 RARE luciferase reporter, agonist, 6 h; activation: at 73.3 µM (top of the series). In outline:
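C3RL4 RARE-luciferase cells were seeded at 1,000/well and grown overnight at 37 C, then exposed to compounds for 6 hr at 37 C, 5% CO2. Luciferase reagent was added and luminescence was read after 30 min at room temperature.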

Assay [12] in a line: qHTS assay to identify small molecule antagonists of the vitamin D receptor (VDR) signaling pathway - cell viability counter screen (AID 743225). Further: nearly all actives have a fitted effect of over 50% in size. Further: potency means the concentration at half of the fitted maximal effect. In short, it runs like this: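 Viability counter screen run in the same wells as the beta-lactamase reporter assay: HEK 293T VDR-UAS-bla cells, 16 h compound exposure at 37C with 3 nM (final) 1-alpha,25-dihydroxyvitamin D3. CellTiter-Glo luminescence, 30 min, room temperature.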

Assay [13] addresses Retinoic acid receptor RXR-alpha (Homo sapiens) (UniProt P19793). As to the kind of experiment: qHTS assay to identify small molecule agonists of the RXR signaling pathway (AID 1159527; calls by dose curve; further: nearly all actives have a fitted effect of over 35% in size). In short, it runs like this: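 Agonist mode; 9-cis retinoic acid positive control. HEK 293T UAS-bla reporter cells, 2% charcoal-stripped FBS, 16 hr compound exposure at 37 C/5% CO2. LiveBLAzer B/G FRET substrate 2 hr RT; ex 405, em 460/530 nm.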

Assay [14] can be described thus: qHTS assay to identify small molecule agonists of the endoplasmic reticulum stress response signaling pathway (AID 1159516; active means well fitted activation curve with a large enough effect in the signal ratio in the repeat runs, not every such curve was filed as active; the % refers to the signal ratio). In outline:
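CellSensor ESRE-bla HeLa cells, 1,500 per well, plated overnight, then exposed to compounds for 5 hr at 37 C. Beta-lactamase reporter read with LiveBLAzer B/G FRET substrate after 2 hr at room temperature, 405 nm excitation, 460 and 530 nm emission.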

Where “and” joins values, the source holds several entries; their conditions need not be identical. Identical values can stand only once. Inconclusive results are not listed. Calls of active or inactive are those of the source. Unless noted, the call rests on the fitted dose curve; in most records, active means well fitted curve in the direction sought with a large enough effect in the repeat runs; inconclusive means weak or mixed curves; inactive means no such curve, though single readings can be large; an effect the other way counts as inactive or inconclusive.

Chain of Retinoic acid receptor RXR-alpha (Homo sapiens) (P19793 whole entry, looked up): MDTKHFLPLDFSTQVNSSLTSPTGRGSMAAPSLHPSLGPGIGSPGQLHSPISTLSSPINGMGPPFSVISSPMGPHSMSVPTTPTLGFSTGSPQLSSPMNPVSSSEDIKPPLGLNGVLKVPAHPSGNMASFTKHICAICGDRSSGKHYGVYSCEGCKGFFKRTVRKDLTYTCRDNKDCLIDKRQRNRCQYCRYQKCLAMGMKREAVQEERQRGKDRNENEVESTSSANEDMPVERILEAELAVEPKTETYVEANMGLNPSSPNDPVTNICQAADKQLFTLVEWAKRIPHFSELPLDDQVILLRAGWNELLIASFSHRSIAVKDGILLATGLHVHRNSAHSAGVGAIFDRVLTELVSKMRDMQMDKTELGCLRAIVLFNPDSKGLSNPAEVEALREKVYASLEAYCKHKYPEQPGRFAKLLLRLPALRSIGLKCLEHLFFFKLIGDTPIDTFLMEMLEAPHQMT

Take `CC(C)c1nc(CN(C)C(=O)N[C@H](C(=O)N[C@@H](Cc2ccccc2)C[C@H](O)[C@H](Cc2ccccc2)NC(=O)OCc2cncs2)C(C)C)cs1`: the Potency result in assay [1], in assay [2], in [4], in assay [5], in assay [7] and in [9] was “inactive” throughout. Further, the Potency entry in assay [10] and in assay [11] was “inactive” in each case. Further, the Potency in assay [3] is 15.1 µM (active); in [6], 19 µM (active); in assay [8], 9.52 µM (active).

As to `C[C@@H]1CC(=O)NN=C1c1ccc(NN=C(C#N)C#N)cc1`, the Potency result in assay [1], in [12], in assay [2], in assay [3], in [6] and in assay [8] was “inactive” each time. In addition, the Potency result in [9] and in assay [10] was “inactive” each time. Also, the Potency in [4] was 2.98 µM (active) and 2.11 µM (active); in assay [5], 4.22 µM (active).

`CC[N+](CC)(CCNC(=O)C(=O)NCC[N+](CC)(CC)Cc1ccccc1Cl)Cc1ccccc1Cl`: the Potency result in [1], in [12], in [2], in [3], in assay [4] and in assay [5] was “inactive” in each case. In addition, the Potency result in assay [6], in assay [7], in assay [13], in assay [8], in assay [9] and in assay [10] was “inactive” each time. Moreover, in assay [11], the Potency entry is “inactive”.

As to `CC/C=C1/OC(=O)c2ccccc21`, the Potency result in assay [1], in assay [12], in assay [2], in [3], in [4] and in assay [5] was “inactive” in each case. Moreover, the Potency entry in [9] and in assay [10] was “inactive” throughout.

In the case of `C=CC(C)(CCC=C(C)C)OC(=O)CC(C)C` (stereo not given), the Potency result in assay [1], in [12], in assay [2], in [3], in assay [4] and in assay [5] was “inactive” in each case. Also, the Potency entry in [7], in assay [13], in assay [8], in assay [9], in assay [10] and in assay [11] was “inactive” throughout.

As to `Oc1c(I)cc(I)c2cccnc12`, the Potency entry in assay [2], in assay [3], in [4], in assay [9] and in assay [10] was “inactive” each time.

With `CN1CCCC(CC2c3ccccc3Sc3ccccc32)C1` (stereo not given), the Potency in assay [1] was 26.6 µM (active); in assay [12], 21.3 µM (active); in assay [7], 16.9 µM (active). In addition, the Potency result in [2], in assay [14], in assay [3], in assay [6] and in assay [9] was “inactive” throughout.

For `CS(=O)(=O)c1ccc(-c2cn3ccccc3n2)cc1`, the Potency was 29.8 µM (active) in assay [1], 23.9 µM (active) in assay [3], 11.9 µM (active) in assay [9] and 1.68 µM (active) in assay [11]. Also, the Potency result in assay [2], in assay [14], in assay [5] and in assay [10] was “inactive” in each case.

For the compound `CCCCCC#CC(=O)OC`, the Potency entry in assay [1], in assay [12], in assay [2], in assay [14], in [3] and in assay [5] was “inactive” throughout. Besides, the Potency entry in assay [7], in [8] and in [9] was “inactive” throughout.

`C1COC1`: the Potency result in assay [1], in assay [12], in assay [2], in assay [14], in assay [5] and in [6] was “inactive” each time. The Potency result in assay [7], in [13], in assay [8], in [9] and in assay [10] was “inactive” throughout.

`CC1=C(Br)C(=O)C(Br)=C/C1=C(/c1ccccc1S(=O)(=O)O)c1cc(Br)c(O)c(Br)c1C`: the Potency entry in [1], in assay [2], in assay [3], in assay [6], in [7] and in assay [8] was “inactive” throughout. For the same compound, in assay [11], the Potency entry is “inactive”. Moreover, the figures for the Potency in assay [5], in assay [9] and in [10] were 18.6 µM (active), 16.5 µM (active) and 20.8 µM (active), respectively.

`C(=C\c1ccccc1)/c1ccccc1`: the Potency result in assay [1], in [12], in assay [2], in assay [14], in [4] and in assay [5] was “inactive” throughout. The Potency entry in [6], in assay [7], in [13], in [8], in [9] and in assay [10] was “inactive” each time. The Potency in assay [11] is 8.56 µM (active).

As to `O=C(OC(=O)c1ccccc1)c1ccccc1`, the Potency result in assay [1], in assay [12], in [2], in assay [14], in assay [4] and in assay [5] was “inactive” each time. For the same compound, the Potency result in assay [6], in assay [7], in [13], in assay [8] and in assay [9] was “inactive” throughout.

On to `O=C=Nc1ccc(Cl)c(Cl)c1`, for which the Potency entry in [2], in assay [3], in assay [5], in assay [6], in assay [7] and in assay [13] was “inactive” in each case. Besides, the Potency entry in [9], in assay [10] and in [11] was “inactive” throughout.

On to `COc1ccccc1N1CCN(CCCCNC(=O)c2ccc(-c3ccc(C(C)=O)cc3)cc2)CC1`, for which the Potency entry in [1], in assay [12], in assay [2], in assay [14], in [3] and in assay [7] was “inactive” throughout. The Potency entry in [8], in assay [9], in assay [10] and in assay [11] was “inactive” throughout.

Turning to `CC(=O)NC1(c2cccc(F)c2)CCN(CC[C@@]2(c3ccc(Cl)c(Cl)c3)CN(c3ccccc3)C(=O)CO2)CC1`, the Potency in [1] was 39 µM (active); in assay [12] it was 43.8 µM (active); in assay [5] it was 38.7 µM (active); in [8] it was 19.6 µM (active); in assay [10], 43.4 µM (active). The Potency result in assay [2], in assay [14], in assay [6], in assay [7], in [9] and in assay [11] was “inactive” throughout.

For the compound `C=CC(=O)[O-].C=CC(=O)[O-].[Zn+2]`, the Potency result in [1], in assay [12], in assay [2], in [3], in [4] and in assay [5] was “inactive” each time. The Potency entry in [8], in [9] and in assay [10] was “inactive” in each case.

As for `C=C(C)C(=O)OCCCCCCCCCCCCC`, the Potency entry in assay [1], in assay [12], in assay [2], in [14], in assay [4] and in assay [5] was “inactive” each time. Further, the Potency entry in [7], in [13], in assay [8], in assay [9], in assay [10] and in assay [11] was “inactive” each time.

As for `Cc1ccco1`, the Potency entry in assay [1], in [12], in [2], in assay [14], in [4] and in [5] was “inactive” throughout. The Potency entry in assay [6], in assay [7], in [8] and in assay [9] was “inactive” each time.
